ALDH1A1 inh: inhibitors of human aldehyde dehydrogenase 1A1; Potency, µM (series often up to 75.3 µM), for inactives: at the highest dose activity, negative = inhibition, most hits filed as inhibitors; Purified ALDH1A1, NADH fluorescence, propionaldehyde substrate; AID 1030; 7.3% of 220,000 active; P00352; active = well fitted inhibition curve with a large enough effect, not every such curve was filed as active; inconclusive = small, poorly fitted or top-dose-only effect, or another doubt; inactive = no such curve, though single readings can be large or run the other way;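 note: plate controls were no enzyme wells and a reference inhibitor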
Gal4-VP16 FLuc: inhibits Gal4-VP16 luciferase reporter, ROR gamma counter-screen | Potency, µM (series often up to 53.6 µM), for the others: at the highest dose activity, negative = inhibition, hits mostly inhibitors | 3.5% of 310,000 active | Drosophila S2 Gal4-VP16 UAS-luciferase, luminescence, 20 h | AID 2546;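 note: Gal4-VP16 expression switched on by copper sulfate through the metallothionein promoter; nearly all actives have a fitted effect of over 50% in size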
Sfp PPTase inh: Sfp phosphopantetheinyl transferase inhibition; Q9F4F7; Biochemical Sfp PPTase activity, qHTS; Potency, µM, inactives show largest response in the series, negative = inhibition, usual class: inhibitors; 3.5% of 310,000 active;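 note: the enzyme is Sfp with the accession as filed and its product quenches rhodamine fluorescence; 0% = enzyme reaction without inhibitor and -100% = no enzyme wells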
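Reaction rates are the 30-min fluorescence difference (ex 525, em 598 nm) in wells containing 15 nM Sfp, 5 uM rhodamine-CoA and 12.5 uM BHQ-2-YbbR at pH 7.6 with 10 mM MgCl2.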
PLK1 PBD block: inhibitors of human PLK1 polo-box domain binding. 2.8% of 360,000 active. Plk1 PBD binding of FITC phosphopeptide, fluorescence polarization. P53350. Potency, µM, without a hit: max response, negative = inhibition, usual class: inhibitors; note: series mostly up to about 57 µM; nearly all actives have a fitted effect of over 65% in size
RORg inh: blocks mouse ROR gamma transcriptional activity. P51450. Potency, µM (highest dose often 53.6 µM), inactives show top-dose activity change, negative = inhibition, hits mostly inhibitors. 5.4% of 310,000 active. Drosophila S2 Gal4-RORgamma UAS-luciferase reporter, 20 h; note: nearly all actives have a fitted effect of over 60% in size
Target sequence (P51450 whole entry, looked up, the tested form may be a part): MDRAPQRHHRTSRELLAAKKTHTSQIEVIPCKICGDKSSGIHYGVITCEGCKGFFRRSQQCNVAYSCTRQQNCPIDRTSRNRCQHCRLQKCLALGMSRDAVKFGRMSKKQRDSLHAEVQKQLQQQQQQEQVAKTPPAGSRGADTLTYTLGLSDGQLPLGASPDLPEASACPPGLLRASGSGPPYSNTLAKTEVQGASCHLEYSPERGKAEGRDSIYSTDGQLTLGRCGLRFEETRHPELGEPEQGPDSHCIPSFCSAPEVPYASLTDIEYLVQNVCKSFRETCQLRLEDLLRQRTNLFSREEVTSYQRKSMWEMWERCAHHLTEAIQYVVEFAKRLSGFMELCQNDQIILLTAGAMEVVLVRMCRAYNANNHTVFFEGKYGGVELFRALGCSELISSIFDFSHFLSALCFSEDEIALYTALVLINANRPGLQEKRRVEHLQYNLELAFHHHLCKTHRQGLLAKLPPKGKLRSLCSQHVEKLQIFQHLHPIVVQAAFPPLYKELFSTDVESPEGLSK
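Luminescence from a UAS-regulated Photinus luciferase reporter in stably transfected Drosophila Schneider cells is measured; decreased signal marks ROR gamma inhibition. Fusion expression is induced by 700 uM copper sulfate for 20 hr.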
An asterisk follows results filed as active; [ ] = dose if it differs, or a comment. An excerpt weighted towards active compounds, which were near 12% of everything screened. Unless noted, calls come from the whole dose curve; as a rule, active = well fitted curve in the direction sought with a large enough effect; inconclusive = small, poorly fitted or top-dose-only effect, or another doubt; inactive = no such curve, though single readings can be large; an effect the other way counts as inactive or inconclusive. Unless noted, % is set by controls: 0 for no effect and ±100 for the full control effect; potency is the fitted concentration of half-maximal effect.

Results for Cc1ccc(C)n1-c1sccc1C(=O)O ?
ALDH1A1 inh: -14%; Gal4-VP16 FLuc: -8%; Sfp PPTase inh: 50µM*; PLK1 PBD block: 3.8µM*; RORg inh: -2%

What do the screens show for `Cc1[nH]c2ccccc2c1C(c1ccccn1)c1c(C)[nH]c2ccccc12`?
ALDH1A1 inh: inconclusive; Gal4-VP16 FLuc: 9%; Sfp PPTase inh: 40µM*; PLK1 PBD block: inconclusive; RORg inh: 5%

What do the screens show for `O=C(CCc1ccccc1)NNC(=S)NCc1ccc(Cl)cc1`?
Gal4-VP16 FLuc: inconclusive; Sfp PPTase inh: 17%; PLK1 PBD block: -1%; RORg inh: 1.1µM*

How did CN1CCN(CCCNCc2cn(CCC#N)c3ccccc23)CC1 do in these assays?
Gal4-VP16 FLuc: 0%; Sfp PPTase inh: 56µM*; PLK1 PBD block: -4%; RORg inh: -13%

Results for Cc1ccc2oc(C(=O)N3CCN(c4cccc(C)n4)CC3)c(C)c2c1 ?
Gal4-VP16 FLuc: -12%; Sfp PPTase inh: -9%; PLK1 PBD block: 27µM*; RORg inh: 23%

What do the screens show for `CC(Sc1nnc(COc2ccc(Cl)cc2)n1Cc1ccco1)C(=O)N1CCNC1=O` (stereo not given)?
PLK1 PBD block: -17%

Results for Cc1ccc2[nH]c(=O)c(C(c3nnnn3Cc3ccccc3)N3CCc4ccccc43)cc2c1 (stereo not given) ?
ALDH1A1 inh: inconclusive; Gal4-VP16 FLuc: 15%; Sfp PPTase inh: 20µM*; PLK1 PBD block: -4%; RORg inh: 0%

What do the screens show for `NC(=O)CSc1nnc(-c2ccc([N+](=O)[O-])cc2)o1`?
ALDH1A1 inh: 0%; Gal4-VP16 FLuc: -5%; Sfp PPTase inh: 22%; PLK1 PBD block: -6%; RORg inh: 6%

Results for Cc1ccc(CNC(=O)c2nn(C)c3c2CS(=O)(=O)c2ccccc2-3)cc1 ?
Gal4-VP16 FLuc: 15%; Sfp PPTase inh: 10%; PLK1 PBD block: 30µM*; RORg inh: 8%

What do the screens show for `Cc1c(/C=N\NC(=O)c2csc3ccccc23)cnn1C`?
ALDH1A1 inh: -12%; Gal4-VP16 FLuc: 6%; Sfp PPTase inh: 25%; PLK1 PBD block: -6%; RORg inh: inconclusive

Results for CCCOc1ccc(C(=O)CCNc2cccc(Cl)c2)cc1 ?
ALDH1A1 inh: 7.9µM*; Gal4-VP16 FLuc: 25%; Sfp PPTase inh: 18%; PLK1 PBD block: -20%; RORg inh: 37%

How did CC(=O)O[C@H]1C2=CO[C@H](C)[C@H]3[C@H]4C5=C([C@H](O)[C@H]6O[C@@H]6C5=O)[C@H](O[C@H]4C)[C@@]23C(=O)[C@H]2O[C@@H]21 do in these assays?
ALDH1A1 inh: 6%[13.5 µM]; Gal4-VP16 FLuc: -4%[10 µM]; Sfp PPTase inh: 11%; RORg inh: inconclusive

Results for Cc1ccc(C(=N)c2ccccc2Cc2cccc3ccccc23)c2ccccc12 ?
ALDH1A1 inh: 3%[13.5 µM]

What do the screens show for `COc1ccc(NC(=O)c2oc3ccc(S(=O)(=O)N4CCC5(CC4)OCCO5)cc3c2C)cc1`?
ALDH1A1 inh: 22µM*; Gal4-VP16 FLuc: -23%; Sfp PPTase inh: -14%; PLK1 PBD block: -8%; RORg inh: -3%

What do the screens show for `COc1ccc(-c2cn(CC[C@@H]3CC[C@H](NC(=O)Cc4ccccn4)[C@@H](CO)O3)nn2)cc1`?
PLK1 PBD block: -22%

What do the screens show for `COc1cc([N+](=O)[O-])ccc1NC(=O)N1CCCCCC1`?
Gal4-VP16 FLuc: inconclusive; Sfp PPTase inh: 10%; PLK1 PBD block: -5%; RORg inh: 13µM*

What do the screens show for `O=c1c2ccccc2nc(-c2ccccc2)n1Cc1ccccc1`?
ALDH1A1 inh: 16µM*; Gal4-VP16 FLuc: 24%; Sfp PPTase inh: 22%; PLK1 PBD block: -9%; RORg inh: 39%

What do the screens show for `O=C(NC1CCCCC1)C1c2ccccc2OCC(=O)N1Cc1ccc2c(c1)OCO2` (stereo not given)?
PLK1 PBD block: 1%

Results for CCN(C(=O)c1ccco1)c1nc(CC(=O)Nc2ccc(Cl)cc2)cs1 ?
ALDH1A1 inh: inconclusive; Gal4-VP16 FLuc: -6%; Sfp PPTase inh: -1%; PLK1 PBD block: -5%; RORg inh: inconclusive

Results for C=CCn1c(=O)/c(=C/c2ccsc2)s/c1=C(\C#N)C(=O)NCCN1CCOCC1 ?
PLK1 PBD block: 18%

How did O=C(COc1ccccc1)NC(=S)N1CCc2ccccc21 do in these assays?
ALDH1A1 inh: inconclusive; Gal4-VP16 FLuc: 2.5µM*; Sfp PPTase inh: 9%; PLK1 PBD block: -9%; RORg inh: 1.3µM*

How did Cc1nc(SCc2ccc([N+](=O)[O-])cc2)n[nH]1 do in these assays?
Gal4-VP16 FLuc: 19%; Sfp PPTase inh: 25%; PLK1 PBD block: -16%; RORg inh: 16%

What do the screens show for `COc1ccc2[nH]c3c(NCCC4=CCCCC4)ncnc3c2c1`?
ALDH1A1 inh: inconclusive; Gal4-VP16 FLuc: 7.1µM*; Sfp PPTase inh: -16%; PLK1 PBD block: 6%; RORg inh: inconclusive

How did COC(=O)[C@@]1(Cc2ccc(OC)cc2)[C@H]2c3cc(C(=O)N4CCCC4)n(CCN4CNCC4=O)c3C[C@H]2CN1C(=O)c1ccccc1 do in these assays?
ALDH1A1 inh: -4%; Gal4-VP16 FLuc: -11%; Sfp PPTase inh: 9%; RORg inh: 22%

What do the screens show for `COCCCNC(=O)CNC(=S)N(Cc1ccccc1)Cc1cccnc1`?
ALDH1A1 inh: 2%; Gal4-VP16 FLuc: 10%; Sfp PPTase inh: 20%; PLK1 PBD block: -2%; RORg inh: 8%

What do the screens show for `COc1cc2c(cc1OC)C(=O)C(c1ccc3c(c1)OCO3)CC2` (stereo not given)?
PLK1 PBD block: 2%

Results for Cc1ccc(S(=O)(=O)Nc2cccc3ccc[n+](C)c23)cc1 ?
Gal4-VP16 FLuc: -1%; Sfp PPTase inh: -11%; RORg inh: -12%

What do the screens show for `CN(C)c1ccc(N=Nc2cccc3ccoc23)cc1`?
ALDH1A1 inh: 8%[13.5 µM]; Gal4-VP16 FLuc: -7%; Sfp PPTase inh: 45µM*; PLK1 PBD block: 1%; RORg inh: -27%

How did Cc1ccc(-n2nc(C)c3c2OC(N)=C(C#N)C3c2ccc(C)o2)cc1 (stereo not given) do in these assays?
ALDH1A1 inh: 1.6µM*; Gal4-VP16 FLuc: -4%; Sfp PPTase inh: inconclusive; PLK1 PBD block: -25%; RORg inh: -16%

Results for Cc1cnnc2ccc3c(no[n+]3[O-])c12 ?
ALDH1A1 inh: inconclusive; Gal4-VP16 FLuc: 3%; Sfp PPTase inh: 1%; PLK1 PBD block: -11%; RORg inh: -14%

Bioassay records: PubChem BioAssay, National Center for Advancing Translational Sciences (NCATS)
